High-throughput results: PubChem BioAssay, The Scripps Research Institute Molecular Screening Center
MITF inh = blocks human microphthalmia-associated transcription factor | actives 0.91% (n = 650,000) | AlphaScreen MITF homodimerization, bead proximity signal | inhibition, % at 2.6 µM; in the data active = inhibition above about 50%
GPR151 activ = human GPR151 activation | Q8TDV0 | PathHunter beta-arrestin GPR151 cells, luminescence | activation, % at 11.2 µM | actives 1% (n = 650,000) | AID 1508602; in the data active = activation above about 4.9%
FBW7 activator = activators of human E3 ligase FBW7. AlphaScreen FBW7–phospho-cyclin E peptide binding, activator screen. AID 1259310. normalized activity (activation), % at 26.1 µM. Q969H0. actives 0.13% (n = 650,000); in the data active = normalized activity above about 1.9%;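 also: purified mutant Fbw7 with reduced substrate affinity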
TEAD-YAP block = TEAD-YAP interaction inhibition; HEK-TIYL cells, TEAD-Gal4/YAP UAS-luciferase luminescence; actives 1.4% (n = 640,000); inhibition, % at 9.12 µM; in the data active = inhibition above about 32%
GPR151 confirm = human GPR151 activation, confirmation screen | shares compounds with GPR151 activ | GPR151 PathHunter beta-arrestin cells, luminescence, 90 min; % of EA-reagent control over plate median | activation, % at 11.2 µM | 6,700 tested, under 10 active | AID 1508609;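 active = mean percent activation across replicates above the confirmation screen cutoff of 4.91%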
GPR119 counter = activates human GPR119 in a GPR151 counter-screen; shares compounds with GPR151 activ; GPR119 PathHunter beta-arrestin cells, luminescence, 90 min; 0 = compound-well median, 100 = enzyme-acceptor control; activation, % at 11.2 µM; actives 0.3% (n = 6,700); AID 1508611;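 active = mean percent activation in the counterscreen above 29.09%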;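 also: counterscreen on off-target GPR119 to flag nonselective hits from the GPR151 activator screen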
Target sequence (Q8TDV5 whole entry, looked up): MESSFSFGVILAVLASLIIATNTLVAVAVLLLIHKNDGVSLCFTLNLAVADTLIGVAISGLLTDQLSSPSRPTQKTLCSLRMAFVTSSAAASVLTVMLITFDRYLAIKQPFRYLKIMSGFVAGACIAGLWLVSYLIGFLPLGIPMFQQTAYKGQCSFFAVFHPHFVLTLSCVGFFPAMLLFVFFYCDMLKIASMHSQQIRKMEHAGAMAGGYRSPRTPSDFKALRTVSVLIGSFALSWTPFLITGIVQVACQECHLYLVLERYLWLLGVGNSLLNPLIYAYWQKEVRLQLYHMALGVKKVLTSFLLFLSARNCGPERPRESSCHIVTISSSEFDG
Each line names hits and unclear results; the compound was inactive in the other large screens (follow-up assays come after a bar, where shown); ! = not confirmed by another sample. This is a sample that favours compounds with a hit; in the whole collection about 3.5% have one here.

Cc1ccc(-n2c(C)cc(/C=N/NC(=O)c3cccnc3)c2C)cc1C	none
O=S(=O)(CCc1ccccc1)NCC1(c2cccs2)CCCC1	GPR151 activ 5.2 | GPR151 confirm inactive | GPR119 counter inactive
O=c1c2c(nc3nc(-c4ccccc4)[nH]n13)CCCC2	GPR151 activ 5.7 | GPR151 confirm inactive | GPR119 counter inactive
C=CCOc1ccc(CNCCO)cc1OCC	GPR151 activ 7.6 | GPR151 confirm inactive | GPR119 counter inactive
COc1ccccc1C(=O)Nc1nnc(S(=O)(=O)N2CCOCC2)s1	GPR151 activ 7.9 | GPR151 confirm inactive | GPR119 counter inactive
COc1ccc2oc(-c3ccccc3)c(C(=O)Nc3nccs3)c2c1	GPR151 activ 6.2 | GPR151 confirm inactive | GPR119 counter inactive
Cc1ccc(S(=O)(=O)N2CCc3ccccc32)cc1C(N)=O	none
O=C(CC1(O)C(=O)N(Cc2ccccc2)c2ccccc21)c1ccccc1 (stereo not given)	none
CSc1nc2c(c(=O)n1Cc1ccccc1)C1(CCCCC1)Cc1ccccc1-2	none
CC(=NCCCn1cnc2c1c(=O)n(C)c(=O)n2C)N(C)C	GPR151 activ 6.4 | GPR151 confirm inactive | GPR119 counter inactive
FC(F)(F)c1cccc(CNc2nc(Nc3cnccn3)nc3c2ncn3-c2ccccc2)c1	none
Cc1nonc1CN(C)C(=O)C1CC12CCN(C(=O)c1ccccc1C(F)(F)F)CC2 (stereo not given)	GPR151 activ 5.3 | GPR151 confirm inactive | GPR119 counter inactive
N#Cc1c(N)[nH]c(=S)c(C#N)c1-c1cccc(Cl)c1	none
CC(=O)c1ccc(N2CCN(C(=O)c3ccc4c(c3)OCO4)CC2)cc1	none
CCOC(=O)c1c(NC(=O)CSc2nnc(CNC(=O)c3cccc(F)c3)n2-c2ccc([N+](=O)[O-])cc2)sc2c1CCCCC2	GPR151 activ 5.5 | GPR151 confirm inactive | GPR119 counter inactive
Cc1sc2ncn(CC(=O)NCc3ccccn3)c(=O)c2c1C	GPR151 activ 5.1 | GPR151 confirm inactive | GPR119 counter inactive
O=C(Nc1ccc(S(=O)(=O)Nc2ncccn2)cc1)C(c1ccccc1)c1ccccc1	GPR151 activ 7.1 | GPR151 confirm inactive | GPR119 counter inactive
COc1ccc(C(=O)Oc2cc(N)n(S(=O)(=O)c3ccc(C)cc3)n2)cc1OC	GPR151 activ 6.3 | GPR151 confirm inactive | GPR119 counter inactive
CCCOc1ccc(/C=C2/C(=O)ON=C2C)cc1OC	none
COc1ccc(/C=N/NC(=O)c2cccnc2)cc1CN1CCN(c2ccc(F)cc2)CC1	none
COc1ccccc1/C=C/C=C(\C#N)C(=O)NC1CCCCC1	none
CCCCNCCCOc1cc(C)ccc1C	GPR151 activ 5.0 | GPR151 confirm inactive | GPR119 counter inactive
Cc1ccc(CNC(=O)Cc2ccc(Cl)cc2)cc1	GPR151 activ 8.4 | GPR151 confirm inactive | GPR119 counter inactive
CC(=O)NC(c1ccc(C)cc1)c1cc(Cl)c2cccnc2c1O (stereo not given)	none
Cc1ccccc1OC1=NS(=O)(=O)c2cc([N+](=O)[O-])ccc21	GPR151 activ 8.6 | GPR151 confirm inactive | GPR119 counter inactive
COC(=O)c1c(OCc2ccncc2)cc(=O)n2c1CCN(C(=O)c1ccccc1C)CC2	GPR151 activ 5.1 | GPR151 confirm inactive | GPR119 counter inactive
COc1ccccc1NC(=S)NCCN1CCOCC1	none
O=C(CCC1(Cc2ccc3c(c2)OCO3)CCC(=O)N1)NCc1cnn(-c2ccccc2)n1 (stereo not given)	GPR151 activ 7.1 | GPR151 confirm inactive | GPR119 counter inactive
CCOC(=O)c1cc[n+](CC(=O)c2cccc([N+](=O)[O-])c2)cc1	none
CC(=O)N1c2ccccc2NC2=C(C(=O)CC(C)(C)C2)C1c1ccccn1 (stereo not given)	GPR151 activ 5.2 | GPR151 confirm inactive | GPR119 counter inactive
Cc1ccc(S(=O)(=O)N(CC(=O)N2CCOCC2)CC(=O)N2CCOCC2)cc1	GPR151 activ 6.6 | GPR151 confirm inactive | GPR119 counter inactive
Cc1ccc(NC(=O)c2cc(S(=O)(=O)N3CCCCCC3)ccc2F)cc1Cl	GPR151 activ 6.2 | GPR151 confirm inactive | GPR119 counter inactive
COc1ccc(CCNS(=O)(=O)c2ccc(OC)c(C(=O)O)c2)cc1OC	none
O=C(Nc1ccc(O)c(-c2nc3ccccc3s2)c1)C1CC1	none
O=C(CCCn1nc(-c2ccccc2)c2ccccc21)NCc1ccccn1	GPR151 activ 7.6 | GPR151 confirm inactive | GPR119 counter inactive
Cc1c(Cl)cccc1NC(=O)CN(c1ccc(F)cc1)S(C)(=O)=O	none
N#Cc1c(C(F)(F)F)cc(-c2cccs2)nc1SC1CC(=O)N(c2ccccc2)C1=O (stereo not given)	GPR151 activ 5.1 | GPR151 confirm inactive | GPR119 counter inactive
CSC(=N)N	GPR151 activ 11! | GPR151 confirm inactive | GPR119 counter inactive
COc1ccc(OC(=O)c2oc3nc(C)c(C)c(C)c3c2N)cc1OC	none
COc1cccc2cc(-c3ccccc3)c(=O)oc12	none
O=c1cnn(-c2ccccc2)c(-c2ccccc2)c1	GPR151 activ 6.7 | GPR151 confirm inactive | GPR119 counter inactive
COc1ccc(CCn2c(=O)c(C#N)cc3c(=O)n4cccc(C)c4nc32)cc1OC	GPR151 activ 7.4 | GPR151 confirm inactive | GPR119 counter inactive
CCc1cccc(NC(=O)Cn2cccc2)c1	GPR151 activ 7.6 | GPR151 confirm inactive | GPR119 counter inactive
O=C(CCN1C(=O)C2CCCCC2C1=O)NNc1c(F)c(F)cc(F)c1F (stereo not given)	GPR151 activ 5.4 | GPR151 confirm inactive | GPR119 counter inactive
COc1cc(-c2nnc(SCC(=O)Nc3ccc(C(N)=O)cc3)o2)cc(OC)c1OC	none
O=C(COc1ccc(C2N(Cc3ccccc3)CCN2Cc2ccccc2)cc1)N1CCOCC1	none
O=C(CN1CCN(C(=O)c2ccco2)CC1)NN(Cc1ccccc1)c1ccccc1	GPR151 activ 5.4 | GPR151 confirm inactive | GPR119 counter inactive
Cc1cccc(C(=O)NNC(=O)/C=C/C(=O)O)c1	GPR151 activ 9.2 | GPR151 confirm inactive | GPR119 counter inactive
Cn1c(Cn2nnc(-c3ccccc3)n2)nnc1SCC(=O)Nc1ccccc1Cl	GPR151 activ 7.6 | GPR151 confirm inactive | GPR119 counter inactive
CC(=O)Nc1cc(-c2ccnc(N)n2)ccc1NC(=O)COc1cccc(C)c1	none
